Among the test systems are HCT-15 colon; SNB-75 CNS; SNB-19 CNS; U251 CNS; PC-3 prostate; SK-MEL-5 melanoma; UACC-62 melanoma; LOX IMVI melanoma; SK-MEL-28 melanoma; SN12C renal; UO-31 renal; ACHN renal; CAKI-1 renal; A498 renal; CCRF-CEM leukemia; MOLT-4 leukemia; EKVX NSCLC; SK-MEL-2 melanoma; TK-10 renal.
What all share (assay): NCI-60 one-dose screen, 48 h (100 = growth as untreated, 0 = no growth, -100 = all killed)
Common to all, as to settings: 10 µM unless noted

Compounds without any hit were thinned out: in the full panel of roughly 83,000, 20% have a hit.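 Step 1: grow cells in 96-well plates. Step 2: add test compound at a single concentration. Step 3: incubate 48 h. Step 4: record percent growth.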 A number with no mark means an inactive call. The source made the active and inactive calls. The calls were made as follows: active = growth percent below 10; inactive = the rest.

With `COc1ccccc1NC(=O)c1sc2nc3c(cc2c1N)C(=O)CCC3`, the growth with HCT-15 colon is 47.3%; in the assay on SNB-75 CNS, 56.6%; in the assay on SNB-19 CNS, 64.6%; with U251 CNS, 65.1%; in the assay on PC-3 prostate, 65.9%; with SK-MEL-5 melanoma, 38.9%. Further, the growth is 44.4% in the assay with UACC-62 melanoma; 79.4% with LOX IMVI melanoma; 59.1% in the assay with SK-MEL-28 melanoma; 70.2% in the assay on SN12C renal; 70.5% in the assay on UO-31 renal; 70.4% in the assay on ACHN renal. The growth was 52.7% in the assay with CAKI-1 renal, -5.03% (active) with A498 renal, 67.7% with CCRF-CEM leukemia and 89.6% in the assay on MOLT-4 leukemia.
In the case of `O=C(Nc1ccccc1S)c1ccccc1`, the growth in the assay on HCT-15 colon is 108%; with SNB-75 CNS it was 81.7%; in the assay on SNB-19 CNS, 100%; with U251 CNS, 94.8%; with PC-3 prostate it was 88.5%; with SK-MEL-5 melanoma it was 114%. In addition, the growth with UACC-62 melanoma is 86.6%; in the assay on LOX IMVI melanoma it was 84.9%; with SK-MEL-28 melanoma, 112%; in the assay on EKVX NSCLC, 94.6%; with SN12C renal, 95.2%; in the assay with UO-31 renal, 91.8%. In addition, the growth was 104% in the assay on ACHN renal, 86.5% in the assay on A498 renal, 106% in the assay on CCRF-CEM leukemia and 82% in the assay with MOLT-4 leukemia.
On to `CCN(CC)CCCCCCCNc1c2ccc(Cl)cc2nc2ccc(OC)cc12`, for which the growth is -5.62% (active) in the assay on HCT-15 colon; -94.1% (active) in the assay with SNB-75 CNS; -10.1% (active) with SNB-19 CNS; -70.2% (active) in the assay on U251 CNS; -56.1% (active) in the assay with PC-3 prostate; -100% (active) in the assay with SK-MEL-5 melanoma. Also, the growth with UACC-62 melanoma was -55% (active); with LOX IMVI melanoma it was -7.86% (active); with SK-MEL-28 melanoma, -77.4% (active); in the assay on EKVX NSCLC it was -6.42% (active); in the assay on SN12C renal, 0.458% (active); in the assay on UO-31 renal, -52% (active). In addition, the growth is -39.1% (active) in the assay on ACHN renal, -92.1% (active) with A498 renal, 0.0912% (active) in the assay with CCRF-CEM leukemia and -11.3% (active) in the assay with MOLT-4 leukemia.
`Oc1ccccc1/C=N/N1CCCCCC1`: the growth is 93.7% in the assay with HCT-15 colon; 80.3% with SNB-75 CNS; 97.1% in the assay on SNB-19 CNS; 120% with U251 CNS; 94.2% in the assay with SK-MEL-5 melanoma; 85.9% with UACC-62 melanoma. Besides, the growth in the assay on LOX IMVI melanoma is 96%; with SK-MEL-28 melanoma it was 109%; in the assay with SK-MEL-2 melanoma, 103%; in the assay with EKVX NSCLC, 115%; in the assay with SN12C renal, 93.6%; with UO-31 renal, 83.1%. The growth in the assay on TK-10 renal was 103%; in the assay on ACHN renal, 105%; with CCRF-CEM leukemia, 76%; with MOLT-4 leukemia, 95.1%.
`O=C1c2cc3c(cc2-c2c1c1ccc(Cl)cc1c(=O)n2CCCNCCO)OCO3`: the growth in the assay with HCT-15 colon is -78.3% (active); in the assay on SNB-75 CNS it was -88.8% (active); in the assay on SNB-19 CNS, -62.8% (active); in the assay on U251 CNS it was -94.6% (active); with PC-3 prostate, -85.5% (active); with LOX IMVI melanoma, -89.2% (active). Also, the growth in the assay with SK-MEL-28 melanoma is -74% (active); in the assay on EKVX NSCLC it was -65.3% (active); in the assay with SN12C renal, -66.6% (active); in the assay on UO-31 renal it was -81.7% (active); in the assay on ACHN renal, -87.5% (active); with CAKI-1 renal it was -80% (active). The growth in the assay on A498 renal was -94.4% (active); with CCRF-CEM leukemia it was -24.9% (active); in the assay with MOLT-4 leukemia, -34.5% (active).
As for `COc1cc(/C=C/c2cc(/C=C/c3ccc(O)c(OC)c3)n(C(=O)c3ccc(Cl)cc3)n2)ccc1O`, the growth with HCT-15 colon is 14.1%; in the assay with SNB-75 CNS it was -2.93% (active); in the assay with SNB-19 CNS, 45.6%; with U251 CNS it was 16.8%; with PC-3 prostate it was 4.59% (active); in the assay on SK-MEL-5 melanoma, -32.4% (active). The growth in the assay with UACC-62 melanoma was 22.5%; in the assay with LOX IMVI melanoma, 13.9%; in the assay with SK-MEL-28 melanoma it was 19.5%; in the assay with SN12C renal it was 13.6%; in the assay with UO-31 renal, 0.559% (active); with ACHN renal it was 11.5%. For the same compound, the growth in the assay on CAKI-1 renal was 17.9%; with CCRF-CEM leukemia, 0.628% (active); in the assay on MOLT-4 leukemia, 5.8% (active).
With `COc1cc(Cl)cc(-c2nn(-c3cccc(NC(=O)c4cc(C(F)(F)F)cc(C(F)(F)F)c4)c3)cc2-c2ccncc2)c1`, the growth is 58.6% in the assay with HCT-15 colon; 60.8% in the assay on SNB-75 CNS; 86.4% with SNB-19 CNS; 60.7% in the assay with U251 CNS; 35.6% in the assay on PC-3 prostate; 67.3% in the assay with SK-MEL-5 melanoma. The growth was 81.4% in the assay with UACC-62 melanoma; 76.1% in the assay on LOX IMVI melanoma; 78.8% with SK-MEL-28 melanoma; 69.8% in the assay with SN12C renal; 54.3% in the assay on UO-31 renal; 58.2% in the assay with ACHN renal. Further, the growth with CAKI-1 renal was 68.6%; with A498 renal, -1.74% (active); with CCRF-CEM leukemia, 57.1%; with MOLT-4 leukemia, 55.3%.
As for `O=C(Nc1cccc(-n2cc(-c3ccncc3)c(-c3cc(O)cc(Cl)c3)n2)c1)Nc1ccc(Cl)c(Cl)c1`, the growth was -25.3% (active) in the assay with HCT-15 colon; 4.08% (active) in the assay on SNB-75 CNS; 30.8% with SNB-19 CNS; -56.5% (active) with U251 CNS; -1.66% (active) with PC-3 prostate; -53% (active) in the assay on SK-MEL-5 melanoma. For the same compound, the growth was -61.8% (active) in the assay with UACC-62 melanoma; -84.7% (active) in the assay with LOX IMVI melanoma; -50.9% (active) with SK-MEL-28 melanoma; 14.9% with SN12C renal; -41.3% (active) with UO-31 renal; 6.85% (active) in the assay with ACHN renal. For the same compound, the growth in the assay with CAKI-1 renal was 5.31% (active); in the assay on A498 renal, -2.98% (active); in the assay on CCRF-CEM leukemia, 4.11% (active); with MOLT-4 leukemia it was -27.1% (active).

Values taken from PubChem BioAssay (NCI).
